# Assay results as given in ChEMBL document CHEMBL4808148, “HDAC6 screening dataset using tau-based substrate in an enzymatic assay yields selective inhibitors and activators” (2021).
# Where “and” joins values, the source holds several entries; their conditions need not be identical. Equal entries are not always repeated. The campaign covered roughly 5,600 compounds. About 390 (7%) showed an effect of 50% or more. Many of the other results were omitted from the sample, so strong results are more common in it than they were.
# How the values were obtained:
# [1] = target: T1, Protein deacetylase HDAC6 (Homo sapiens) (UniProt Q9UBN7); conditions: at 10 µM
# T1 sequence (whole entry): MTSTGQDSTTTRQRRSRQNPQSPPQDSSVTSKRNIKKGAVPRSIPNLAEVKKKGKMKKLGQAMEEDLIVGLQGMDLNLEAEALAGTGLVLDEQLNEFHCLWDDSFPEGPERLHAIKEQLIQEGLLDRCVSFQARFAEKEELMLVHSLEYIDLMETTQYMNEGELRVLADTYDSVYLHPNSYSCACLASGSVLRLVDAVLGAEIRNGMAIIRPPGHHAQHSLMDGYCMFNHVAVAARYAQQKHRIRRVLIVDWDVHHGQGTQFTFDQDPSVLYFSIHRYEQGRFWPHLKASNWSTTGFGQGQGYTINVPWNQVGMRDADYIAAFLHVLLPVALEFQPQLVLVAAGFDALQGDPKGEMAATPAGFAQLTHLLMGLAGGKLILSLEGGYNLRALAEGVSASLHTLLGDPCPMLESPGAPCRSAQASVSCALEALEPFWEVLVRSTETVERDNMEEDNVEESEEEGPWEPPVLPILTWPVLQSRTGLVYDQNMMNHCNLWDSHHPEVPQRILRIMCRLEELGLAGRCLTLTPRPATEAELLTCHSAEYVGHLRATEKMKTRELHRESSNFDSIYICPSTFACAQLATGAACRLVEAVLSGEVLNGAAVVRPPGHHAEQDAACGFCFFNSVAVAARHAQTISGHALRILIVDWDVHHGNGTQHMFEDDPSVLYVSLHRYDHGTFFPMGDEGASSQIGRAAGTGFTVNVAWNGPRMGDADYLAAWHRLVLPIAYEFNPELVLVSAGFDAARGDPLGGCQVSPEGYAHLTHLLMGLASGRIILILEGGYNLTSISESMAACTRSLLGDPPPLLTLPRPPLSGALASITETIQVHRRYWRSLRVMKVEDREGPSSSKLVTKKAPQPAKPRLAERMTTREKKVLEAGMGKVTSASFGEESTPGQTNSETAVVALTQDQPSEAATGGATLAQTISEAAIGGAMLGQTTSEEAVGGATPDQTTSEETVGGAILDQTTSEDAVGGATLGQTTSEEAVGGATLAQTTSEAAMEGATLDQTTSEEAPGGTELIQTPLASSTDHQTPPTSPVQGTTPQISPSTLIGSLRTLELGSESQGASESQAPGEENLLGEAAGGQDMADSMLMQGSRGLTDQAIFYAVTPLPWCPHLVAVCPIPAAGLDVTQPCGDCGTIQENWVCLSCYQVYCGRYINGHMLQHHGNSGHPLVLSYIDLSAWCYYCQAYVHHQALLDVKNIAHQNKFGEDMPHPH
# [2] = target: Protein deacetylase HDAC6 (Homo sapiens) (UniProt Q9UBN7); conditions: at 10 µM; remark: listed apart in the source
Molecule,inhibition [1],inhibition [2]
Cc1nn(C)c2c1C(c1ccc(C(F)(F)F)cc1)C(C#N)=C(N)O2 (centres undefined),27.3%,
COc1ccc2c(C(=S)N(C)CC(=O)O)cccc2c1C(F)(F)F,8.32%,
C[C@H](NC(=O)Cc1cc(F)cc(F)c1)C(=O)N[C@H](C(=O)OC(C)(C)C)c1ccccc1,17.3%,
Fc1ccc(CN2CCC(Nc3ccc(C(F)(F)F)nn3)CC2)cc1F,20.4%,
COC1CCN(c2cccc(-c3cc(NC(C)=O)nc(-n4nc(C)cc4C)n3)n2)CC1,20.5%,
CCCc1c(OCCCCc2nnn[nH]2)ccc(C(C)=O)c1O,4.66%,
COc1ccc(C(=O)Nc2sc3c(c2C(N)=O)CCCC3)cc1OC,31.6%,
COc1ccc(/C=C\c2cc(OC)c(OC)c(OC)c2)cc1O,14.7%,
NC(=O)c1ccc([N+](=O)[O-])cc1Cl,8.11%,
CCOC(=O)c1cc(C#N)c(N2CCC(C(=O)NS(=O)(=O)Cc3ccccc3)CC2)nc1C,21.9%,
Cn1c(=O)c2c(ncn2CCOC(=O)C(C)(C)Oc2ccc(Cl)cc2)n(C)c1=O,23.6%,
"hemin, CHEMBL5308479",,56.4%
N#Cc1c(O)c2c(-c3ccc(-c4ccccc4O)cc3)csc2[nH]c1=O,94.5%,
O=C(OCC(O)CO)c1ccccc1Nc1ccnc2cc(Cl)ccc12 (centres undefined),94.8%,
CC(C)NC(=O)N1CC[C@H](NC2=Nc3cc(F)ccc3N(CC(F)F)c3ccc(Cl)cc32)C1,29.2%,
CNC(=O)[C@H]1O[C@@H](n2cnc3c(NCc4cccc(I)c4)ncnc32)[C@H](O)[C@@H]1O,9.22%,
CS(=O)(=O)c1ccc([C@@H](CC2CCCC2)C(=O)Nc2nccs2)cc1,-9.75%,
CCc1cc2c(cc1CC)CC(NC[C@H](O)c1ccc(O)c3[nH]c(=O)ccc13)C2,15.6%,
"NKP-1339, CHEMBL5308480",,34.9%
"Mangafodipir (trisodium), CHEMBL5308448",,18%
CCCCC[C@H](O)/C=C/[C@@H]1[C@H]2C/C(=C/CCCC(=O)O)O[C@H]2C[C@H]1O,10.8%,
CCCCCCCCCCCCCCCC(=O)NCCO,7.03%,
COC(=O)C1=C(C)NC(C)=C(C(=O)O[C@@H]2CCCN(Cc3ccccc3)C2)[C@@H]1c1cccc([N+](=O)[O-])c1,16.7%,
O=C(O)CCc1cc(I)c(Oc2ccc(O)cc2)c(I)c1,-9.91%,
CCC[C@@H](NC(=O)N1C(=O)C(CC)(CC)[C@@H]1Oc1ccc(C(=O)N2CCN(C)CC2)cc1)c1ccc2c(c1)OCO2,9.19%,
O=C(Nc1ccccc1)Nc1ccc(-c2ccc(C(=O)[C@@H]3CCC[C@H]3C(=O)O)cc2)cc1,4.7% and 12.5%,
O=C(O)c1c2ccccc2cc2ccccc12,22.9%,

Molecule,inhibition [1],inhibition [2]
CCOc1cc2ncc(C#N)c(Nc3ccc(OCc4cccc(F)c4)c(Cl)c3)c2cc1NC(=O)/C=C/CN(C)C,-4.4%,
Cc1cn([C@H]2C=C[C@@H](CO)O2)c(=O)[nH]c1=O,102%,
CCCn1c(=O)c2[nH]c(-c3cnn(Cc4cccc(C(F)(F)F)c4)c3)nc2n(CC)c1=O,101%,
Cc1cc(C)c(S(=O)(=O)Nc2cccc(C(F)(F)F)c2)c(C)c1,97.6%,
C=CCSCC1Nc2cc(Cl)c(S(N)(=O)=O)cc2S(=O)(=O)N1 (centres undefined),12%,
CCC(=O)NC1Cc2ccccc2C(c2ccccc2)C1 (centres undefined),0.79%,
CNC(=O)c1ccc2c(c1)NC(=O)/C2=C(\Nc1cccc(CN(C)C)c1)c1ccccc1,23.6%,
NC(=O)C1=CN([C@@H]2O[C@H](COP(=O)(O)OP(=O)(O)OC[C@H]3O[C@@H](n4cnc5c(N)ncnc54)[C@H](OP(=O)(O)O)[C@@H]3O)[C@@H](O)[C@H]2O)C=CC1,28.1%,
COc1cccc(NC(=O)/C=C/c2ccc(Cl)cc2)c1,99.9%,
Nc1cccc2c(=O)[nH][nH]c(=O)c12,35.2%,
O=C(Nc1ccc([N+](=O)[O-])cc1Cl)c1cc(Cl)ccc1O,93.1%,
O=C(Cc1ccc(-c2ccc(OCCN3CCOCC3)cc2)cn1)NCc1ccccc1,9.75%,
CC[N+](CC)(CC)CCOc1ccc(/C=C/c2ccccc2)cc1,-4.16%,
C[C@@](Cc1ccc(O)c(O)c1)(NN)C(=O)O,-8.77%,
C#CCN[C@@H]1CCc2ccccc21,54%,
CCCCCCN(CCCCCC)C(=O)Cc1c(-c2ccc(F)cc2)[nH]c2ccccc12,0.87%,
C=CCN1CCN(c2nc3ccccc3nc2C#N)CC1,32.5%,
OCCN1CCN(CC/C=C2/c3ccccc3Sc3ccc(Cl)cc32)CC1,89.6%,
C=C1/C(=C\C=C2/CCC[C@]3(C)[C@@H]([C@H](C)CC[C@@H](O)C(C)C)CC[C@@H]23)C[C@@H](O)C[C@@H]1O,24.3%,
O=c1c2ccccc2nc2n1CCc1c-2[nH]c2ccccc12,84.3%,
COc1cccc(OCCCN)c1-c1cc(Nc2cnc(C#N)cn2)n[nH]1,-3.28%,
Cn1c([N+](=O)[O-])cnc1COC(N)=O,2.87%,
CCCn1c(=O)c2nc(-c3ccccc3)[nH]c2n(CCC)c1=O,-5.2%,
COc1ccc2cc3[n+](cc2c1OC)CCc1cc2c(cc1-3)OCO2,-6.81%,
C[C@@H](O)[C@H]1C(=O)N2C(C(=O)O)=C(S[C@@H]3CN[C@H](C(=O)Nc4cccc(C(=O)O)c4)C3)[C@H](C)[C@H]12,29.2%,
"Sodium stibogluconate, CHEMBL2079699",,0.83%
CCCCOc1ccc(C(=O)Nc2ccc(F)cc2F)cc1,69.8%,
